# Data from PubChem BioAssay.
# Values joined by “and” are separate entries in the source; they are usually repeats but may differ in a detail not shown here. Equal entries are not always repeated. Active and inactive are the calls of the source.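 How the source made its calls, unless noted: active means z-score of at least 1.8 in each of two replicates, scored against plate mean and spread of sample wells; inactive means the rest.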
# Assays:
# [1] = yeast 75Q aggregation reduction – 75Q-TubU reporter (AID 1593); conditions: Yeast 75Q polyglutamine aggregation reporter
# [2] = blockers of cytochrome c efflux from mitochondria – biochemical, purified mitochondria (AID 1603); conditions: stronger effect = lower value;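 further: mouse liver mitochondria challenged with calcium chloride; signal normalized to the plate average as 100%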
# [3] = polyglutamine aggregate formation blockers (AID 1604); conditions: polyglutamine-induced protein aggregation inhibition assay; stronger effect = higher value; tested at 2.5 µM
# [4] = Wnt pathway potentiators raising nuclear beta-catenin – imaging, WNT3A-conditioned medium, mouse C2C12, NPC library, primary screen (AID 1117326; in the data active means nuclear beta-catenin stimulation mostly above about 4.2%, no sharp cut-off; inactive means mostly below about 10%); conditions: stronger effect = higher value
# [5] = stimulators of insulin release from INS-1E, primary screen, cell-based, 5 mM glucose, NPC library (AID 1117329;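 active means compound raises insulin release from rat beta cells at 5 mM glucose, no numeric limit stated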); conditions: rat INS-1E insulin secretion, at 10 µM, stronger effect = higher value
# [6] = growth inhibition of GSK3B-pretreated HCT116 cells – cell-based, CellTiter-Glo, 0.2 to 20 µM (AID 1117336;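 active means compounds lowering colon cancer cell viability after pretreatment blocking the GSK3B kinase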); conditions: HCT116 viability after GSK3B inhibitor, at 20 µM, stronger effect = higher value
# [7] = inhibition of endothelial tube formation, primary screen, imaging, VEGF stimulated, CD31 staining, tube area, NPC library (AID 1117340;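 active means compound that reduces growth-factor-driven endothelial tube area in a mixed cell culture, no cutoff stated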); conditions: VEGF-stimulated ADSC/ECFC co-culture, at 10 µM, stronger effect = higher value
# [8] = GLP1 release stimulators, primary, NCI-H716, NPC library (AID 1117341;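 active means compound raises GLP1 secretion from the human gut endocrine cells, with no numeric limit stated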); conditions: NCI-H716 cells, at 10 µM, stronger effect = higher value
# [9] = HCT116 colon cancer cell growth inhibition, primary screen, CellTiter-Glo luminescence, NPC library (AID 1117342;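 active means compounds that lower survival of HCT116 colon cancer cells in the luminescence readout, no numeric limit stated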); conditions: at 20 µM (top of the series)
# [10] = reduced SW480 viability measured with CellTiter-Glo, NPC library, primary (AID 1117343;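 active means compounds that lower viability of the colon cancer cells in the luminescence readout, with no numeric limit stated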); conditions: CellTiter-Glo luminescence; at 20 µM (top of the series)
# [11] = NPC library primary testing for decreased DLD-1 cell viability via CellTiter-Glo (AID 1117346;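 active means compounds that lower survival of DLD-1 colon cancer cells in the luminescence readout, no cutoff given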); conditions: DLD-1 viability, CellTiter-Glo luminescence; at 20 µM (top of the series)
# [12] = biological target: 6-phosphogluconate dehydrogenase, decarboxylating (Homo sapiens) (UniProt P52209); experiment: inhibition of human phosphogluconate dehydrogenase – biochemical, recombinant enzyme, NADPH absorbance, primary screen (AID 1159550;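 active means at least 20% inhibition of 6-phosphogluconate dehydrogenase activity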); conditions: recombinant 6PGD, NADPH absorbance 341 nm; at 10 µM; stronger effect = higher value
# [13] = EMT-state selective cytotoxicity in co-culture – imaging, PC-3E GFP, TEM4-18 mCherry, primary screen (AID 1345086;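 active means compounds killing one labelled cell type while sparing the other, by normalised counts and ratio limits, not self-fluorescent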;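 on all read-outs here: cells exposed to compound for 72 h before imaging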;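 on red/green cell ratio (normalised): normalised mesenchymal count divided by normalised epithelial count so high means epithelial killing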); conditions: PC-3E GFP / TEM4-18 mCherry co-culture, imaging cell counts, at 1 µM; for red/green cell ratio (normalised): actives lie on both sides
# [14] = test system: Aerobactin synthetase IucA (Klebsiella pneumoniae hvKP1); experiment: IucA enzyme inhibition, primary screen, biochemical, Spectrum library (AID 1346200; call rule not given here;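 further: 100% = wells without compound and 0% = wells lacking enzyme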); conditions: malachite green pyrophosphate, A620, at 8 µM, stronger effect = lower value
# [15] = viability loss with induced miR-34 in A549 – imaging, A549 dox-inducible miR-34, nuclei and caspase counts, primary screen (AID 1347080;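 active means compounds whose cell count with miR-34 switched on is under 0.7 times the count with it off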); conditions: A549 miR-34 inducible, Hoechst nuclei count, 48 h
# [16] = MELAS cybrid and Rieske KO viability enhancers – cell-based, MELAS cybrids, Rieske KO mouse fibroblasts, CellTiter-Glo, primary screen (AID 1508586;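 active means mean z-score across replicates of 1.96 or higher in either the MELAS or the Rieske mutant cell line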;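 further: z relative to plate mean and SD of compound and empty wells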); conditions: low glucose
# [17] = biological target: NAD(+) hydrolase SARM1 (Homo sapiens) (UniProt Q6SZW1); experiment: blocking NAD cleavage by SARM1 SAM-TIR – cell lysate, NAD-Glo luminescence (AID 1508614;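 active means compound whose remaining NAD level is above about 45 nM, limit read from the data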); conditions: SAM-TIR HEK293T lysate NADase, at 1 µM, stronger effect = higher value
# [18] = biological target: Mitogen-activated protein kinase 7 (Homo sapiens) (UniProt Q13164); experiment: Gal4-ERK5 driven luciferase induction – cell-based, HTS, primary screen (AID 1508626;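 active means luciferase signal above three times the same-plate solvent-only control wells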;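 further: luciferase driven by Gal4-ERK5 fusion binding five Gal4 sites before minimal TATA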); conditions: HeLa Gal4-ERK5 transactivation, 18 h, at 5 µM, stronger effect = higher value
# [19] = galactose survival enhancers in mitochondrial complex I cybrids – cell-based, galactose medium, ATP luminescence, primary screen (AID 1645843); conditions: complex I mutant cybrid cells, 72 h, stronger effect = higher value;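 further: positive z means more ATP and so rescue of galactose-driven cybrid death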
# [20] = P. berghei load reduction in hepatocytes – cell-based, HepG2, luciferase luminescence, HepG2 viability, primary screen (AID 624349; in the data active means parasite load remaining mostly below about 12%, no sharp cut-off; inactive means mostly above about 10%;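 further: 100% = mean of DMSO negative control wells on the same plate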); conditions: P. berghei liver stage in HepG2, luciferase luminescence, concentration not given here; parasite load remaining: stronger effect = lower value; viability: measured here: HepG2 viability without parasites
# [21] = measured here: epithelial PC-3E GFP cell survival
# [22] = measured here: mesenchymal TEM4-18 mCherry cell survival
# [23] = measured here: relative caspase fold change +Dox/-Dox
# [24] = measured here: total cells with miR-34 induction, stronger effect = lower value
# [25] = measured here: total cells without miR-34 induction
# [26] = MELAS cybrid survival, CellTiter-Glo 48 h, stronger effect = higher value
# [27] = Rieske KO mouse fibroblast survival, CellTiter-Glo 72 h
# [28] = stronger effect = lower value, cell number ratio, induced over uninduced
# NAD(+) hydrolase SARM1 (Homo sapiens), sequence (Q6SZW1 whole entry, looked up, the tested form may be a part): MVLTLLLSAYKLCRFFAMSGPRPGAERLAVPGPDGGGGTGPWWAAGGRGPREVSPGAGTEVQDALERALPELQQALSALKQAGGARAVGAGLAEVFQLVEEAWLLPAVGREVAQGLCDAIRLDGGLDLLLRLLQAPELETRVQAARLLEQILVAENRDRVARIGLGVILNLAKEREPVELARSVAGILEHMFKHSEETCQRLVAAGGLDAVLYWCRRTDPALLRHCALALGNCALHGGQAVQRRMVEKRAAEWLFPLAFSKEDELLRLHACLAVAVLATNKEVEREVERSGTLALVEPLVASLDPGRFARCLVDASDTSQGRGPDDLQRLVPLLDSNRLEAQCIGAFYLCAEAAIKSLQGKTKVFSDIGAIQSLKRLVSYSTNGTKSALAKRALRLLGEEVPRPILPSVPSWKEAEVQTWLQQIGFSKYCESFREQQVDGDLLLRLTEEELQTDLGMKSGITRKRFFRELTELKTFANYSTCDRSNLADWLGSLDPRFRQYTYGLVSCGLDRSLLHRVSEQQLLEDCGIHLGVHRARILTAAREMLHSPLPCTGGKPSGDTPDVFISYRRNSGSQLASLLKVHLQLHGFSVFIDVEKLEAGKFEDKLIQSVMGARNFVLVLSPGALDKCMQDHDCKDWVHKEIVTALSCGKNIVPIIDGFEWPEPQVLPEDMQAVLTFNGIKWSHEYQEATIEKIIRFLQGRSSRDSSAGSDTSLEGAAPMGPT
# 6-phosphogluconate dehydrogenase, decarboxylating (Homo sapiens), sequence (P52209 whole entry, looked up): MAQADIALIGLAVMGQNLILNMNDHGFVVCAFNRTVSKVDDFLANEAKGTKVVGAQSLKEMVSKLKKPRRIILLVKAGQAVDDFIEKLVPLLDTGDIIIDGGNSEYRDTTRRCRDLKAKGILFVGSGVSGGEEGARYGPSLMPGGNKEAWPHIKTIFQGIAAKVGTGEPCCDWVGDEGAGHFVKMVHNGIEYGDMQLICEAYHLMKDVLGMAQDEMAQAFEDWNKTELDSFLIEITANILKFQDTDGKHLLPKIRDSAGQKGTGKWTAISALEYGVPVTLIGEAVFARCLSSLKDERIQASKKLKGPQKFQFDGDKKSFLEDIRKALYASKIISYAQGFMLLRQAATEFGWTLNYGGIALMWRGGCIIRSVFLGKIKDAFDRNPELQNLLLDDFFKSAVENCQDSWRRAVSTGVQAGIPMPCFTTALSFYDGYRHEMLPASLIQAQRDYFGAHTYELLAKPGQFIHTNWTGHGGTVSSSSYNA
# Mitogen-activated protein kinase 7 (Homo sapiens), sequence (Q13164 whole entry, looked up, the tested form may be a part): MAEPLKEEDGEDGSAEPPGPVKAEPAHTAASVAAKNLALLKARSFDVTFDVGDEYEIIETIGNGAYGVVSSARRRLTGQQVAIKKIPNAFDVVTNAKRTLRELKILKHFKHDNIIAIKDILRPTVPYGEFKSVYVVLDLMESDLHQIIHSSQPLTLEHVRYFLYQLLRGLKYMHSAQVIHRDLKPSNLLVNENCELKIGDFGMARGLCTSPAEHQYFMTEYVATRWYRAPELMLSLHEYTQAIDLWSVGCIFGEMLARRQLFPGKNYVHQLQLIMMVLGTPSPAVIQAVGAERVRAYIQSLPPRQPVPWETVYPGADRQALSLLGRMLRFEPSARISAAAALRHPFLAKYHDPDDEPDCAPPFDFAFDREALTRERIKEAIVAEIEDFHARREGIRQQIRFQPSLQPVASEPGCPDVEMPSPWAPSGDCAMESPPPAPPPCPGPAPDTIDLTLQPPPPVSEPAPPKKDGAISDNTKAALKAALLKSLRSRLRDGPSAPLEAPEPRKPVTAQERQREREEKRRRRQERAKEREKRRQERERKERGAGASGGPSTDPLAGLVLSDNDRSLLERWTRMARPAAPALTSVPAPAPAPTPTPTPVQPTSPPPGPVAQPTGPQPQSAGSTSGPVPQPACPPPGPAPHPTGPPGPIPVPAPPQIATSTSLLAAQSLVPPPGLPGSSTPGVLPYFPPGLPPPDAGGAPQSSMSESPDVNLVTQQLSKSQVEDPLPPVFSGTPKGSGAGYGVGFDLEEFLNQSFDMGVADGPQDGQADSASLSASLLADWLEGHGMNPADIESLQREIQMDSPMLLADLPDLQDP
smiles,measurement,setting,value
CC(Cc1ccc(O)cc1)NCC(O)c1cc(O)cc(O)c1 (centres undefined),score,[1],1.05
same,cytochrome c release ratio,[2],1.18
same,inhibition of aggregation,[3],70.4%
same,nuclear beta-catenin stimulation,[4]; at 10 µM,-1.3% (inactive)
same,nuclear beta-catenin stimulation,"[4]; stimulation, at 2 µM",-0.9%
same,insulin secretion stimulation,[5],0.5% (inactive)
same,viability decrease,[6],-4.2% (inactive)
same,tube area decrease,[7],18.4% (inactive)
same,GLP1 secretion stimulation,[8],1.7% (inactive)
same,inhibition of viability,[9],-2.93% (inactive)
same,viability decrease (inhibition),[10],-0.4% (inactive)
same,viability decrease (inhibition),[11],-21.3% (inactive)
same,inhibition,[12],-6.23% (inactive)
same,red/green cell ratio (normalised),[13],1.06 (inactive)
same,normalised cell number,[13]; [21],0.97
same,normalised cell number,[13]; [22],1.03
same,activity remaining,[14],110% (inactive)
same,fold change,[15]; stronger effect = lower value,1 (inactive) and 0.892 (inactive) and 0.893 (inactive)
same,fold change,[15]; [23],0.955 and 0.849 and 2.71
same,cell count,[15]; [24],10100 and 8600 and 10800
same,cell count,[15]; [25],10100 and 9640 and 12100
same,z-score,[16]; [26],0.566 (inactive)
same,z-score,[16]; [27],0.235
same,remaining NAD,[17],10 nM (inactive)
same,luciferase signal,[18],48 AU (inactive)
same,z-score,[19],-0.085 (inactive)
O=c1[nH]c2ccccc2n1CCCN1CCC(n2c(=O)[nH]c3cc(Cl)ccc32)CC1,nuclear beta-catenin stimulation,[4]; at 10 µM,3.1% (inactive)
same,nuclear beta-catenin stimulation,"[4]; stimulation, at 2 µM",0.9%
same,insulin secretion stimulation,[5],41.9% (active)
same,viability decrease,[6],-17.1% (inactive)
same,tube area decrease,[7],12.9% (inactive)
same,GLP1 secretion stimulation,[8],6.8% (inactive)
same,inhibition of viability,[9],13.1% (inactive)
same,viability decrease (inhibition),[10],13.8% (inactive)
same,viability decrease (inhibition),[11],15.8% (inactive)
same,inhibition,[12],2.55% (inactive)
same,red/green cell ratio (normalised),[13],1.2 (inactive)
same,normalised cell number,[13]; [21],0.91
same,normalised cell number,[13]; [22],1.1
same,activity remaining,[14],117% (inactive)
same,z-score,[16]; [26],-0.488 (inactive) and -0.032 (inactive) and 1.25 (inactive)
same,z-score,[16]; [27],0.597 and -0.334 and 1.01
same,remaining NAD,[17],10 nM (inactive)
same,luciferase signal,[18],44 AU (inactive)
same,z-score,[19],-0.92 (inactive) and -0.455 (inactive) and -0.075 (inactive)
NCCc1ccc(O)cc1,score,[1],1.21
same,cytochrome c release ratio,[2],0.71
same,inhibition of aggregation,[3],39.2%
same,nuclear beta-catenin stimulation,[4]; at 10 µM,-0.5% (inactive)
same,nuclear beta-catenin stimulation,"[4]; stimulation, at 2 µM",1.3%
same,insulin secretion stimulation,[5],1.8% (inactive)
same,viability decrease,[6],4.6% (inactive)
same,tube area decrease,[7],-10% (inactive)
same,GLP1 secretion stimulation,[8],-1.8% (inactive)
same,inhibition of viability,[9],9.07% (inactive)
same,viability decrease (inhibition),[10],5.3% (inactive)
same,viability decrease (inhibition),[11],-2.9% (inactive)
same,inhibition,[12],-11.3% (inactive)
same,red/green cell ratio (normalised),[13],0.8 (inactive)
same,normalised cell number,[13]; [21],1.04
same,normalised cell number,[13]; [22],0.83
same,activity remaining,[14],108% (inactive)
same,fold change,[15]; [28],0.965 (inactive)
same,fold change,[15]; [23],1.32
same,cell count,[15]; [24],10000
same,cell count,[15]; [25],10400
same,luciferase signal,[18],52 AU (inactive)
same,z-score,[19],0.68 (inactive)
Clc1ccc(CO/N=C(\Cn2ccnc2)c2ccc(Cl)cc2Cl)c(Cl)c1,parasite load remaining,[20],88.3% (inactive) and 30.5% (inactive) and 1.97% (inactive)
same,viability,[20],76.2% and 91.5% and 53%
same,nuclear beta-catenin stimulation,[4]; at 10 µM,27.8% (inactive)
same,nuclear beta-catenin stimulation,"[4]; stimulation, at 2 µM",3.3%
same,insulin secretion stimulation,[5],-0.7% (inactive)
same,viability decrease,[6],101% (active)
same,tube area decrease,[7],109% (active)
same,GLP1 secretion stimulation,[8],25.7% (active)
same,inhibition of viability,[9],101% (active)
same,viability decrease (inhibition),[10],141% (active)
same,viability decrease (inhibition),[11],103% (active)
same,inhibition,[12],-14.7% (inactive)
same,red/green cell ratio (normalised),"[13]; counts scaled to control wells, 1 = unselective",1.02 (inactive)
same,normalised cell number,[13]; [21],1.03
same,normalised cell number,[13]; [22],1.05
same,activity remaining,[14],128% (inactive)
same,fold change,[15]; stronger effect = lower value,0.851 (inactive)
same,fold change,[15]; [28],1.12 (inactive)
same,fold change,[15]; [23],1.03 and 1.16
same,cell count,[15]; [24],7740 and 6080
same,cell count,[15]; [25],6900 and 7140
same,z-score,[16]; [26],-0.195 (inactive) and 0.269 (inactive)
same,z-score,[16]; [27],0.707 and 1.28
same,remaining NAD,[17],10 nM (inactive)
same,luciferase signal,[18],52 AU (inactive)
same,z-score,[19],-2.53 (inactive)
